Experimental findings from the supplement of paper PMC4022240 are described below.

Holding throughout (assay): peptide microarray binding signal (635 nm), min-max normalized on array (fraction of array maximum); higher = stronger binding
What all share (details): peptide region: H3 1-13

In experiment [1] the target is T1, HaloTag-ATRX ADD domain (163-292).
T1 chain: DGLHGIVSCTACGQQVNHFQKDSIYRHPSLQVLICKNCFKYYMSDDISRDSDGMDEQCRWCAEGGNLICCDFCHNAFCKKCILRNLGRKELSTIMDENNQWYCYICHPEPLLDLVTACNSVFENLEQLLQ
Here is the method:
(§1)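 Histone 13-mer peptides were synthesized as cellulose conjugates with a C-terminal 20-atom PEG linker and printed in triplicate on nitrocellulose. The sequence given is the unmodified backbone; PTMs (Kme1/2/3, Kac, Sph/Tph, Rme/Rme2a/Rme2s, Rcit) are listed in the label and the 'peptide modifications' condition. Slides were probed at 4 °C for 1 h with biotin-labelled (HQ)5-HaloTag reader fusions (ATRX-ADD, ING2-PHD) then streptavidin-Alexa647, or with rabbit histone antibodies then anti-rabbit Alexa647. The mean 635 nm signal of the triplicate spots was scaled 0-1 between the lowest and highest values on each array.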

For experiment [2], the target named is HaloTag-ING2 PHD (mouse Ing2 200-280). As for the experimental part:
as §1

Experiment [3] deals with anti-H3K4me3 antibody ab8580. As for the experimental part: as §1
Experiment [4] concerns the target anti-H3K9me3 antibody ab8898. Here is the method:
as §1

Setting [5] is: peptide modifications: H3R2cit H3T6ph, binder concentration: 1:2,000 dilution.
Where [6] appears, read: peptide modifications: H3R2cit H3T6ph, binder concentration: 1:10,000 dilution.
[7] abbreviates: peptide modifications: H3R2me2a H3K4me1, binder concentration: 1:2,000 dilution.
Setting [8] is: peptide modifications: H3R2me2a H3K4me1, binder concentration: 1:10,000 dilution.
Setting [9] is: peptide modifications: H3R2me1 H3K9me2, binder concentration: 1:2,000 dilution.
The mark [10] stands for this setting: peptide modifications: H3R2me1 H3K9me2, binder concentration: 1:10,000 dilution.
The mark [11] stands for this setting: peptide modifications: H3R2me1 H3K4me3, binder concentration: 1:2,000 dilution.
Setting [12] is: peptide modifications: H3R2me1 H3K4me3, binder concentration: 1:10,000 dilution.
[13] abbreviates: peptide modifications: H3R2cit H3T3ph, binder concentration: 1:2,000 dilution.
[14] abbreviates: peptide modifications: H3R2cit H3T3ph, binder concentration: 1:10,000 dilution.
Where [15] appears, read: peptide modifications: H3R2cit, binder concentration: 1:2,000 dilution.
[16] abbreviates: peptide modifications: H3R2cit, binder concentration: 1:10,000 dilution.
Where [17] appears, read: peptide modifications: H3R2me1 H3K4ac, binder concentration: 1:2,000 dilution.
The mark [18] stands for this setting: peptide modifications: H3R2me1 H3K4ac, binder concentration: 1:10,000 dilution.
Where [19] appears, read: peptide modifications: H3R2me1 H3T3ph, binder concentration: 1:2,000 dilution.
Setting [20] is: peptide modifications: H3R2me1 H3T3ph, binder concentration: 1:10,000 dilution.
The mark [21] stands for this setting: peptide modifications: H3R2me2a H3K9ac, binder concentration: 1:2,000 dilution.
Setting [22] is: peptide modifications: H3R2me2a H3K9ac, binder concentration: 1:10,000 dilution.
[23] abbreviates: peptide modifications: H3R2me2a H3K4ac, binder concentration: 1:2,000 dilution.
The mark [24] stands for this setting: peptide modifications: H3R2me2a H3K4ac, binder concentration: 1:10,000 dilution.

± gives the standard deviation.

ARTKQTARKSTGG [H3 1-13 A Rcit T K Q Tph A R K S T G G]: the “peptide microarray binding signal” value worked out at 0.00621 ± 0.00039 in experiment [1] (peptide modifications: H3R2cit H3T6ph, binder concentration: 50 nM); 0.0199 ± 0.0043 in experiment [1] (peptide modifications: H3R2cit H3T6ph, binder concentration: 500 nM); 0.00382 ± 0.00065 in experiment [2] (peptide modifications: H3R2cit H3T6ph, binder concentration: 10 nM); 0.0157 ± 0.0039 in experiment [2] (peptide modifications: H3R2cit H3T6ph, binder concentration: 100 nM); 0.00345 ± 0.00082 in experiment [3] (setting [5]); 0.00348 ± 0.00034 in experiment [3] (setting [6]). Moreover, the “peptide microarray binding signal” value in experiment [4] (setting [5]) was 0.00166 ± 0.00026; in experiment [4] (setting [6]), 0.00173 ± 0.00011.
Take ARTKQTARKSTGG [H3 1-13 A Rme2a T Kme Q T A R K S T G G]: the “peptide microarray binding signal” value in experiment [1] (peptide modifications: H3R2me2a H3K4me1, binder concentration: 50 nM) worked out at 0.0111 ± 0.00026; in experiment [1] (peptide modifications: H3R2me2a H3K4me1, binder concentration: 500 nM) it was 0.0211 ± 0.001; in experiment [2] (peptide modifications: H3R2me2a H3K4me1, binder concentration: 10 nM), 0.00585 ± 0.00028; in experiment [2] (peptide modifications: H3R2me2a H3K4me1, binder concentration: 100 nM) it was 0.0274 ± 0.013; in experiment [3] (setting [7]), 0.0329 ± 0.01; in experiment [3] (setting [8]), 0.0417 ± 0.011. The “peptide microarray binding signal” value in experiment [4] (setting [7]) was 0.00468 ± 0.00097; in experiment [4] (setting [8]) it was 0.00352 ± 0.00019.
For the molecule ARTKQTARKSTGG [H3 1-13 A Rme T K Q T A R Kme2 S T G G], the “peptide microarray binding signal” value was determined as 0.151 ± 0.01 in experiment [1] (peptide modifications: H3R2me1 H3K9me2, binder concentration: 50 nM); 0.167 ± 0.011 in experiment [1] (peptide modifications: H3R2me1 H3K9me2, binder concentration: 500 nM); 0.047 ± 0.0094 in experiment [2] (peptide modifications: H3R2me1 H3K9me2, binder concentration: 10 nM); 0.0747 ± 0.029 in experiment [2] (peptide modifications: H3R2me1 H3K9me2, binder concentration: 100 nM); 0.00563 ± 0.00089 in experiment [3] (setting [9]); 0.00873 ± 0.0023 in experiment [3] (setting [10]). The “peptide microarray binding signal” value came to 0.022 ± 0.012 in experiment [4] (setting [9]) and 0.0186 ± 0.014 in experiment [4] (setting [10]).
ARTKQTARKSTGG [H3 1-13 A Rme T Kme3 Q T A R K S T G G]: the “peptide microarray binding signal” value in experiment [1] (peptide modifications: H3R2me1 H3K4me3, binder concentration: 50 nM) turned out to be 0.00765 ± 0.00016; in experiment [1] (peptide modifications: H3R2me1 H3K4me3, binder concentration: 500 nM) it was 0.0187 ± 0.00094; in experiment [2] (peptide modifications: H3R2me1 H3K4me3, binder concentration: 10 nM), 0.267 ± 0.048; in experiment [2] (peptide modifications: H3R2me1 H3K4me3, binder concentration: 100 nM) it was 0.215 ± 0.13; in experiment [3] (setting [11]), 0.449 ± 0.19; in experiment [3] (setting [12]) it was 0.243 ± 0.053. For the same molecule, the “peptide microarray binding signal” value is 0.106 ± 0.018 in experiment [4] (setting [11]) and 0.0312 ± 0.0012 in experiment [4] (setting [12]).
Take ARTKQTARKSTGG [H3 1-13 A Rcit Tph K Q T A R K S T G G]: the “peptide microarray binding signal” value in experiment [1] (peptide modifications: H3R2cit H3T3ph, binder concentration: 50 nM) worked out at 0.00364 ± 0.00018; in experiment [1] (peptide modifications: H3R2cit H3T3ph, binder concentration: 500 nM), 0.0133 ± 0.0009; in experiment [2] (peptide modifications: H3R2cit H3T3ph, binder concentration: 10 nM) it was 0.00125 ± 3.1e-05; in experiment [2] (peptide modifications: H3R2cit H3T3ph, binder concentration: 100 nM), 0.0167 ± 0.011; in experiment [3] (setting [13]) it was 0.00283 ± 0.00066; in experiment [3] (setting [14]), 0.00126 ± 8.7e-05. Also, the “peptide microarray binding signal” value in experiment [4] (setting [13]) is 0.000846 ± 7.1e-05; in experiment [4] (setting [14]) it was 0.000807 ± 2.9e-05.
On to ARTKQTARKSTGG [H3 1-13 A Rcit T K Q T A R K S T G G], for which the “peptide microarray binding signal” value in experiment [1] (peptide modifications: H3R2cit, binder concentration: 50 nM) was 0.00937 ± 0.00037; in experiment [1] (peptide modifications: H3R2cit, binder concentration: 500 nM), 0.0298 ± 0.0055; in experiment [2] (peptide modifications: H3R2cit, binder concentration: 10 nM), 0.012 ± 0.0023; in experiment [2] (peptide modifications: H3R2cit, binder concentration: 100 nM) it was 0.0101 ± 0.001; in experiment [3] (setting [15]) it was 0.00315 ± 0.00061; in experiment [3] (setting [16]), 0.00126 ± 0.00016. Besides, the “peptide microarray binding signal” value worked out at 0.00101 ± 0.00014 in experiment [4] (setting [15]) and 0.000577 ± 1.6e-05 in experiment [4] (setting [16]).
Consider ARTKQTARKSTGG [H3 1-13 A Rme T Kac Q T A R K S T G G], for which the “peptide microarray binding signal” value in experiment [1] (peptide modifications: H3R2me1 H3K4ac, binder concentration: 50 nM) stood at 0.00636 ± 0.00044; in experiment [1] (peptide modifications: H3R2me1 H3K4ac, binder concentration: 500 nM), 0.00867 ± 0.00048; in experiment [2] (peptide modifications: H3R2me1 H3K4ac, binder concentration: 10 nM) it was 0.0133 ± 0.0026; in experiment [2] (peptide modifications: H3R2me1 H3K4ac, binder concentration: 100 nM), 0.0738 ± 0.0056; in experiment [3] (setting [17]), 0.00115 ± 0.0001; in experiment [3] (setting [18]), 0.001541 ± 1.5e-05. The “peptide microarray binding signal” value came to 0.00402 ± 0.0014 in experiment [4] (setting [17]) and 0.0011 ± 2.2e-05 in experiment [4] (setting [18]).
Take ARTKQTARKSTGG [H3 1-13 A Rme Tph K Q T A R K S T G G]: the “peptide microarray binding signal” value in experiment [1] (peptide modifications: H3R2me1 H3T3ph, binder concentration: 50 nM) stood at 0.00649 ± 0.00021; in experiment [1] (peptide modifications: H3R2me1 H3T3ph, binder concentration: 500 nM), 0.0224 ± 0.0029; in experiment [2] (peptide modifications: H3R2me1 H3T3ph, binder concentration: 10 nM) it was 0.00382 ± 7e-05; in experiment [2] (peptide modifications: H3R2me1 H3T3ph, binder concentration: 100 nM), 0.0254 ± 0.0015; in experiment [3] (setting [19]) it was 0.00321 ± 0.0015; in experiment [3] (setting [20]) it was 0.00183 ± 0.00011. For the same molecule, the “peptide microarray binding signal” value is 0.00154 ± 0.00026 in experiment [4] (setting [19]) and 0.000692 ± 1.5e-05 in experiment [4] (setting [20]).
For the molecule ARTKQTARKSTGG [H3 1-13 A Rme2a T K Q T A R Kac S T G G], the “peptide microarray binding signal” value in experiment [1] (peptide modifications: H3R2me2a H3K9ac, binder concentration: 50 nM) stood at 0.132 ± 0.1; in experiment [1] (peptide modifications: H3R2me2a H3K9ac, binder concentration: 500 nM) it was 0.0324 ± 0.01; in experiment [2] (peptide modifications: H3R2me2a H3K9ac, binder concentration: 10 nM) it was 0.0189 ± 0.0011; in experiment [2] (peptide modifications: H3R2me2a H3K9ac, binder concentration: 100 nM) it was 0.0301 ± 0.0026; in experiment [3] (setting [21]) it was 0.00698 ± 0.00018; in experiment [3] (setting [22]) it was 0.00799 ± 0.0008. Further, the “peptide microarray binding signal” value was 0.00634 ± 0.0012 in experiment [4] (setting [21]) and 0.0094 ± 0.0049 in experiment [4] (setting [22]).
Take ARTKQTARKSTGG [H3 1-13 A Rme2a T Kac Q T A R K S T G G]: the “peptide microarray binding signal” value in experiment [1] (peptide modifications: H3R2me2a H3K4ac, binder concentration: 50 nM) is 0.0125 ± 0.00079; in experiment [1] (peptide modifications: H3R2me2a H3K4ac, binder concentration: 500 nM), 0.0335 ± 0.0053; in experiment [2] (peptide modifications: H3R2me2a H3K4ac, binder concentration: 10 nM), 0.0118 ± 0.0039; in experiment [2] (peptide modifications: H3R2me2a H3K4ac, binder concentration: 100 nM), 0.0337 ± 0.0021; in experiment [3] (setting [23]) it was 0.00455 ± 0.00093; in experiment [3] (setting [24]), 0.00639 ± 0.00058. In addition, the entries for the “peptide microarray binding signal” value in experiment [4] (setting [23]) and in experiment [4] (setting [24]) were 0.0124 ± 0.0014 and 0.0053 ± 0.00063, respectively.
